Laboratory results: publication PMC12136788
Where a chain is given by its changes, count along the chain named. Whole data set: some 24,000 sequences, median “enrichment r” near 0.99, cut for the highest 2% near 3.7. For the sample, the highest values were picked, then their nearest neighbours and some sequences at random.

T1: UNK ZnF1-3 (human, UniProt Q9C0B0 31-174)
T1 sequence: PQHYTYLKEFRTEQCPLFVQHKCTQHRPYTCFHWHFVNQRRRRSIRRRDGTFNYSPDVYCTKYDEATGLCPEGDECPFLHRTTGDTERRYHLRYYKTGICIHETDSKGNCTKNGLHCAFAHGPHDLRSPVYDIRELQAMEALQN

B1: chr5:138654669:138654670:+_ENSG00000015479_ENST00000502499|hu_hu|motif|central (ssRNA)
RNA: GGGAGUUCUACAGUCCGACGAUCUUUCUUUAUUCUUUUAUACUUCUGGGAUAAAUGAACUCUCACUGGCUUGCCAAAUACGGACGCUGGUGUGGUUGUGUAAUAAUCCACUGCGGCCUGAGCAUCCUCUGUGGUUGCCAUUUCCAACAGAGGAUUGAGCAUCA
B2: 59350742_59359075_1706_CDS_ENSG00000157450_ENST00000557998|human|control|control (ssRNA)
RNA: GGGAGUUCUACAGUCCGACGAUCGUUCUGUGACGACCCUCCACAUGGUGAGUGCUGGGGACAGCAGGAAGGUAACCUUGGCAUUGCAGGAGGGCCAGUUUCCGUUACAGCACUAGAUGUAGUUCUCCUUGAGUCAUCUCCUAUCAACAGAGGAUUGAGCAUCA
B3: chr13:100518589:100518590:+_ENSG00000125246_ENST00000339105|hu_mus|FALSE|FALSE (ssRNA)
RNA: GGGAGUUCUACAGUCCGACGAUCUUCCCUUGACUGUCUGAGAAGUCCGUCUUCAUCUCGGAAGUCAAUGUACACAAGAUCUAUGGCUUGUAGGCCAAAGGCUUUUGCCGUGACAACAACCUUCUGCCGGGCAUAGAGGAUGUCCAACAGAGGAUUGAGCAUCA
B4: chr17:65337090:65337091:-_ENSG00000197170_ENST00000584008|hu_mus|FALSE|FALSE (ssRNA)
RNA: GGGAGUUCUACAGUCCGACGAUCCCAGUCAUUUAAUAAAUUAUUUGGAUCCUUGGGUCUCUGGAAGUUGAUGACUCCAGCCAACCUGUCUACUUUAGCAAAGAUGGUCUUGUUAACGACUAGAUUCGAGAGGAAAGCCUCUGACAACAGAGGAUUGAGCAUCA
B5: chr9:91093546:91093547:+_ENSG00000106723_ENST00000375859|hu_mus|motif|central (ssRNA)
RNA: GGGAGUUCUACAGUCCGACGAUCUACAUCAUAAUUAUAAAAAUUACUUACAGAAUUAACAGUUGUACUGUGUAUACUUCGGAAUGCAGAGAACAGGGAACCGUCUACACGUUGUAUAAAAUAAAAUUAAAAUUAAAAAUGAAUCAACAGAGGAUUGAGCAUCA
B6: chr12:35831226:35831227:+_ENSMUSG00000020590_ENSMUST00000048519|mus_mus|motif|central (ssRNA)
RNA: GGGAGUUCUACAGUCCGACGAUCUCAGCAGAAGACAUAUAGCCUCUUUGUGUCUAUGUUCAUCUGUGCAACAAGUGCACGGAAUAGAAUAAUUUUAUUAACCAGAGAAUACUGUACUCUACUCAUCGGUUAAACACUCUACACCAACAGAGGAUUGAGCAUCA
B7: chr9:91093546:91093547:+_ENSG00000106723_ENST00000375859|hu_mus|FALSE|FALSE (ssRNA)
RNA: B5 RNA with G80U, G81A
B8: chr1:10024197:10024198:-_ENSMUSG00000025917_ENSMUST00000027050|mus_mus|FALSE|FALSE (ssRNA)
RNA: GGGAGUUCUACAGUCCGACGAUCCAGCAUCUGUGUACUAACAUCAAUCCCGGAGAGCCAGCAGCCAUAACCAGGGUGGCUAUGAUACCAACCGAUUGCAUUCUCAAGGCGGCCAACCUGUUUGGCAUUUUCUAUGUAUGCAGCCAACAGAGGAUUGAGCAUCA
B9: chr1:225700702:225700703:-_ENSG00000154380_ENST00000366843|hu_hu|motif|central (ssRNA)
RNA: GGGAGUUCUACAGUCCGACGAUCACCAAUAGCAUUCCCUCCACUUGGGAAAGAGGUAUCCUCCAUCCGUGACACUUUCCGGAGUUUUGCUCCGGCAAUUGCAGCUGCAAGUCCAGUUAAAGGGCGAUUGUCUUCUGACAUGGACAACAGAGGAUUGAGCAUCA
B10: chr14:78183846:78183847:+_ENSG00000119705_ENST00000557342|hu_hu|hu_hu_hu_mus_False|58_98 (ssRNA)
RNA: GGGAGUUCUACAGUCCGACGAUCUCUCAGAAAUCUUUCUUUCUUUUAUGUUUGAGCUCCGUGCAAAGCCUUUGCUCUUCUAGUGUGAACGUGGAUCUAUGGGAGGGAAAGCACUGUCAGAAAAGGUAAUUUUUUUUUUAAAGACAACAGAGGAUUGAGCAUCA
B11: chr17:32491106:32491107:-_ENSMUSG00000024050_ENSMUST00000163107|mus_hu|FALSE|FALSE (ssRNA)
RNA: GGGAGUUCUACAGUCCGACGAUCAUCGAUAACCAAAAUGUGGCCACUGAAAAAAGUUAAAAGGUCAAUCAGCUCCUGGCUUCUAGCUGGCCCAGGAUUGCAAAAUAAAAAGAUCCACGUUCCUUAUUCUCUACACAAAACGCGCAACAGAGGAUUGAGCAUCA
B12: chr6:21597833:21597834:+_ENSG00000124766_ENST00000244745|hu_mus|motif|central (ssRNA)
RNA: GGGAGUUCUACAGUCCGACGAUCAAAGUUAAAACUCUAGCCCUUCAGUGAAGGAGACGUAAAAUGGCGUGGGUAACAACACGGGAAAAAAAAAAAAAACGAAGAAAAAGAAAGAAAAUAAAAAAGAAGAUAAAGAAACGAGGUCAACAGAGGAUUGAGCAUCA
B13: chr1:100342015:100342016:+_ENSG00000162688_ENST00000361915|hu_hu|motif|central (ssRNA)
RNA: GGGAGUUCUACAGUCCGACGAUCAGAUUCUUCCAUGGAGAAGUCUAUCUCUUCAAAUGGGAAAGUAAAAUACCUGGUAACGGAAGGAUGCUUUCUAGUGACAGGUCCUAGUUUUGGACCAUGGCCAGCCAGUCGUUCAUAAAACAACAGAGGAUUGAGCAUCA
B14: chr6:21597833:21597834:+_ENSG00000124766_ENST00000244745|hu_mus|FALSE|FALSE (ssRNA)
RNA: B12 RNA with G82U, G83A
B15: chr2:48026839:48026840:+_ENSG00000116062_ENST00000540021|hu_hu|hu_hu_hu_mus_False|28_88 (ssRNA)
RNA: GGGAGUUCUACAGUCCGACGAUCAUAGUGAGCCACUAGCGUCCUAAAUCUCGAACAGUGGCGGUCAUCCGAAAACUGGCCGAUGAAAAACUUGCCCAGUGAAGUGUCAACAAAGCAAACACCAUACACACGAGUGUGACCAGACAACAGAGGAUUGAGCAUCA

These binders were tested against T1, UNK ZnF1-3 (assay: nsRBNS (natural sequence RNA bind-n-seq); RBNS binding buffer (assumed for nsRBNS): 25 mM Tris pH 7.5, 150 mM KCl, 3 mM MgCl2, 0.01% Triton X-100, 500 ug/ml BSA, 20 U/ml SUPERase-In, 4 C; UNK is unkempt and MSI1 is Musashi-1; names of the RNAs are library labels; protein concentration not given here; high values mean tight binding).

Question: How did the binding signal turn out when B1 was run?
Answer: 0.487 enrichment R

Question: For B2, which binding signal is on record?
Answer: 0.898 enrichment R

Question: How did the binding signal turn out when B3 was run?
Answer: 0.641 enrichment R

Question: B4 was tested. Which binding signal did it give?
Answer: 1.07 enrichment R

Question: With B5 as the binder, how does the binding signal read?
Answer: 4.68 enrichment R

Question: Which binding signal does the source give for B6 here?
Answer: 0.463 enrichment R

Question: B7 was tested. Which binding signal did it give?
Answer: 7.07 enrichment R

Question: With B8 as the binder, how does the binding signal read?
Answer: 1.5 enrichment R

Question: How did the binding signal turn out when B9 was run?
Answer: 0.794 enrichment R

Question: For B10, which binding signal is on record?
Answer: 1.14 enrichment R

Question: How did the binding signal turn out when B11 was run?
Answer: 1.24 enrichment R

Question: With B12 as the binder, how does the binding signal read?
Answer: 5.74 enrichment R

Question: B13 was tested. Which binding signal did it give?
Answer: 0.918 enrichment R

Question: For B14, which binding signal is on record?
Answer: 7.3 enrichment R

Question: Which binding signal does the source give for B15 here?
Answer: 1.25 enrichment R
